# Reference: PubChem BioAssay
# Active and inactive are the calls of the source.
# Tests used:
# [1] = system: PRMT1 (protein arginine N-methyltransferase 1); experiment: small molecules binding arginine methyltransferase PRMT1 – biochemical, small-molecule microarray, 635 nm fluorescence, primary screen (AID 1088); settings: higher = more signal;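 further: binding of Prmt1 protein to compounds spotted on small-molecule microarray slides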
# [2] = growth effects on S. cerevisiae YJM789 – YJM789 clinical isolate, OD600, 24 h, basal, primary screen (AID 1089); settings: higher = more signal, called active from +8 up or from −8 down;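 further: growth of clinical yeast isolate S. cerevisiae YJM 789 seeded 1000 cells per well; test concentration not given here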
# [3] = S. pombe growth modifiers, basal conditions – strain 972, OD600, 24 h, no modulator, primary screen (AID 1090);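 further: basal condition with compound alone and no growth modifier present; test concentration not given here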; settings: S. pombe 972 growth, higher = more signal, called active from +8 up or from −8 down
# [4] = budding yeast growth modifiers under rapamycin – strain BY4716, OD600, 96 h, primary screen (AID 1091); further: test concentration not given here; settings: S. cerevisiae BY4716 + rapamycin, higher = more signal, called active from +8 up or from −8 down
# [5] = biological target: Torsin-1A-interacting protein 2 (Homo sapiens) (UniProt Q8NFQ8); experiment: small molecules binding lysate-expressed LULL1 – cell lysate, human LULL1 lysate, 635/667 nm fluorescence, primary screen (AID 1092); settings: small-molecule microarray, hLULL1 lysate binding, 635 nm fluorescence; higher = more signal;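 further: probe is lysate of COS7 cells overexpressing human LULL1; score merges per-feature 667 nm fluorescence with signal-to-noise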
# [6] = optical density change of DRC41 E. coli – strain DRC41, OD650, 24 h, E. coli filamentation project, primary screen (AID 1093);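 further: MC1000 strain lacking acrAB efflux and sulA so SOS filamentation is blocked; test concentration not given here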; settings: E. coli DRC41 growth, higher = more signal, called active from +8 up or from −8 down
# [7] = probe aLefty2 binding to arrayed compounds – biochemical, biotinylated probe, 635/667 nm fluorescence, primary screen (AID 1094); settings: small-molecule microarray, higher = more signal;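 further: score merges spot fluorescence near 667 nm with spot signal-to-noise ratio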
# [8] = system: Noggin (protein binding on small-molecule microarray); experiment: small molecules binding Noggin protein – biochemical, 635/667 nm fluorescence, primary screen (AID 1095); settings: 635 nm fluorescence, higher = more signal;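 further: score merges 667 nm feature fluorescence with signal to noise over triplicate slides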
# [9] = biological target: Neurogenic locus notch homolog protein 3 (Homo sapiens) (UniProt Q9UM47); experiment: small molecules binding NOTCH3 protein – biochemical, 635/667 nm fluorescence, primary screen (AID 1096); settings: small-molecule microarray, 635 nm fluorescence, higher = more signal
# [10] = probe aEGFR binding to arrayed compounds – biochemical, biotinylated probe, 635/667 nm fluorescence, primary screen (AID 1097); settings: small-molecule microarray, higher = more signal;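 further: probe is a biotinylated anti-EGFR antibody binding compounds printed on slides; score combines fluorescence near 667 nm and signal to noise of each spot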
# Neurogenic locus notch homolog protein 3 (Homo sapiens), sequence (Q9UM47 whole entry, looked up): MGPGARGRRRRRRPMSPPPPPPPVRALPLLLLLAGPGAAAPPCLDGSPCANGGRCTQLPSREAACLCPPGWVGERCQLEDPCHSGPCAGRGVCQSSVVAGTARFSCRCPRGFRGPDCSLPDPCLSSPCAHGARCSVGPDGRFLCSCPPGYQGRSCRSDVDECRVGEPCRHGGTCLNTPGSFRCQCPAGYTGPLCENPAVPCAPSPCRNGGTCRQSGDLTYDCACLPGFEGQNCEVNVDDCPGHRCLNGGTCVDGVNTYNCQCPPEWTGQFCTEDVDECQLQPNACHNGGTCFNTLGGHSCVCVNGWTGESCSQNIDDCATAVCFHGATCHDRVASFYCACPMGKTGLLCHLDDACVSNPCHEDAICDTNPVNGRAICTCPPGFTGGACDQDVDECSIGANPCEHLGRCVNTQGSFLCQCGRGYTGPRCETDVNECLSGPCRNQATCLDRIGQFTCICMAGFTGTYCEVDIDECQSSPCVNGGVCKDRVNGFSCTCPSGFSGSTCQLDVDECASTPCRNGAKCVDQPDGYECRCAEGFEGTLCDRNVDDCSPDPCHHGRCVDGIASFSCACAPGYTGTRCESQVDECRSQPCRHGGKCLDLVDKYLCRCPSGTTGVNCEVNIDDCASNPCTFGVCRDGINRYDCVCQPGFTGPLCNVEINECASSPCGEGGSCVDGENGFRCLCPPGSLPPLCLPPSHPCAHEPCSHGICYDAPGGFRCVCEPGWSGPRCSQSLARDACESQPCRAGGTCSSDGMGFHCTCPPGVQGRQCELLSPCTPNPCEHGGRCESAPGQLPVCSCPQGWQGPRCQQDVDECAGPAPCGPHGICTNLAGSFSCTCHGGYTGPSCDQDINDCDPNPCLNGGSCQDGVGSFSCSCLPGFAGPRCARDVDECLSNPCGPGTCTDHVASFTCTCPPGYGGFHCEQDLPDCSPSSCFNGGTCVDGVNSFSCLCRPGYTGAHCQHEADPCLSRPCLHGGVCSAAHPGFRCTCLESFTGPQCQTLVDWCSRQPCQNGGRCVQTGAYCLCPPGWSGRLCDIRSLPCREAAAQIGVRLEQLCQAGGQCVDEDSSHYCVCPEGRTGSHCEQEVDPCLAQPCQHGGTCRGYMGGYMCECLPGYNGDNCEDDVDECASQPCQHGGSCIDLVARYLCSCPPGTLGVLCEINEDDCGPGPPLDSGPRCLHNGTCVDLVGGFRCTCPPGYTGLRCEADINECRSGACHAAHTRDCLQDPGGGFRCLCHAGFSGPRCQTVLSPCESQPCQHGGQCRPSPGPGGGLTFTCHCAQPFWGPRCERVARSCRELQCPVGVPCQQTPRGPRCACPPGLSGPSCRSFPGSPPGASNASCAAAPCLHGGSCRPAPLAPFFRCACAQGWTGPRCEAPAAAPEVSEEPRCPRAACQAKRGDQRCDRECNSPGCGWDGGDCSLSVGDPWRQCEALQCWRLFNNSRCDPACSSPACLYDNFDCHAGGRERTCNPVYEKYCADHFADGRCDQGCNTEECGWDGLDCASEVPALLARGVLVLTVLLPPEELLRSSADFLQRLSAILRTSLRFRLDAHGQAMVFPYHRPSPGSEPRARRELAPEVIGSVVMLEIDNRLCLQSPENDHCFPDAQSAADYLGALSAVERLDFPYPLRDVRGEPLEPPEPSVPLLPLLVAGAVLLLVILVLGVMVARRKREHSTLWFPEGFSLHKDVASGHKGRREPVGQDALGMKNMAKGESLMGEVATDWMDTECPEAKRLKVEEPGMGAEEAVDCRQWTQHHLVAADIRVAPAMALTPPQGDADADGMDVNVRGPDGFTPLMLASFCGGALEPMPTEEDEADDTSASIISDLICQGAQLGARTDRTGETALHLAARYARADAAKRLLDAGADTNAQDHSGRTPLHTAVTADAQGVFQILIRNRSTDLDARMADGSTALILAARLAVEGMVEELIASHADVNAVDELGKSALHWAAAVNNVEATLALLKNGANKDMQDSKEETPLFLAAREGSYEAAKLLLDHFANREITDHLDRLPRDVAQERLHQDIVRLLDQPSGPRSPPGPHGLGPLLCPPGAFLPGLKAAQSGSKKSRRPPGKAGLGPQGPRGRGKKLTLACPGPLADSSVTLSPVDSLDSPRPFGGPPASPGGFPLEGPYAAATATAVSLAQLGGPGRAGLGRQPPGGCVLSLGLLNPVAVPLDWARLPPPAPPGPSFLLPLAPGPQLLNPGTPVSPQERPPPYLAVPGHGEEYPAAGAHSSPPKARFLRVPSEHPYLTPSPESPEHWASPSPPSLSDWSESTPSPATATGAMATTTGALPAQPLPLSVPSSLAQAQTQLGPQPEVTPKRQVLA
# Torsin-1A-interacting protein 2 (Homo sapiens), sequence (Q8NFQ8 whole entry, looked up): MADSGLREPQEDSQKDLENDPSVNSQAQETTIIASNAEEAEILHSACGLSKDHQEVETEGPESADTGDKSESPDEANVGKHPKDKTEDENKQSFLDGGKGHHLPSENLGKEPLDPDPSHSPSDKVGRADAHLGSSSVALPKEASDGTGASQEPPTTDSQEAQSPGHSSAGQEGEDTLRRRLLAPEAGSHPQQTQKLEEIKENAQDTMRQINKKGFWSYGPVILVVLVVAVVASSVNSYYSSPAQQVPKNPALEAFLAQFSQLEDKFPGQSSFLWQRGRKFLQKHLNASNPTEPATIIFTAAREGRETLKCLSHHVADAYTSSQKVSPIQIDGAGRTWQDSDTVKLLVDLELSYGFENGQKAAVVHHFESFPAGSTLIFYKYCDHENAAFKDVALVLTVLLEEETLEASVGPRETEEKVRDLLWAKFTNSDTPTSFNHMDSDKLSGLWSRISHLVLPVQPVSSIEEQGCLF
SMILES,composite z-score [1],z-score [2],z-score [3],z-score [4],composite z-score [5],z-score [6],composite z-score [7],composite z-score [8],composite z-score [9],composite z-score [10]
COC(=O)[C@@]1(Cc2ccc(OC)cc2)[C@H]2c3cc(C(=O)N(C)C)n(Cc4ccccn4)c3C[C@H]2CN1C(=O)c1ccccc1,-1.12,0.0106 (inactive),0.785 (inactive),0.144 (inactive),3.08,-0.621 (inactive),0.282,-1.12,0.0171,-0.0355
C=C(C)[C@@H]1CC=C(C(O)C2C=CC3C(=O)N(C)C(=O)C3N2Nc2ccccc2)CC1 (stereo not given in full),1.12,0.821 (inactive),-0.329 (inactive),1.92 (inactive),1.16,-1.03 (inactive),0.118,0.728,1.08,0.0044
CC(C)N1C(=O)c2ccccc2[C@](C)(C(=O)NCCN2CCOCC2)[C@@H]1c1ccc(CO)cc1,1.2,0.608 (inactive),0.516 (inactive),0.511 (inactive),2.37,-0.487 (inactive),0.0971,0.495,0.1,-0.0152
CCCC#C[Si](O[C@H](CC)c1cn(Cc2cccc(Cl)c2)nn1)(C(C)C)C(C)C,0.756,-1.19 (inactive),-9.34 (active),-1.52 (inactive),1.91,1.5 (inactive),-0.0068,0.476,1.13,0.252
COc1cc2c(cc1OC)CN(C(=O)[C@H]1[C@@H]3C(=O)O[C@@H](c4ccccc4)[C@@H](c4ccccc4)N3[C@@H](c3ccc(O)cc3)[C@]13C(=O)Nc1ccc(C#CCCO)cc13)CC2,1.56,1 (inactive),-0.0822 (inactive),1.91 (inactive),2.44,1.32 (inactive),-0.145,0.837,0.434,-0.152
